Bioassay records from PubChem.
Most compounds without a hit are left out; they make up all but 2.5% or so of the library.
MEKK3 PB1 HTS: raises or lowers MEK5 binding to the human MEKK3 PB1 domain. bead-based flow cytometry, Alexa488-MEK5 binding to MEKK3; actives lie on both sides; 0 = blocked by unlabeled MEK5, 100 = vehicle. actives 1.4% (n = 290,000). binding response (% of control), % at 10 µM;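 active = binding response more than 3 SD above or below the average of its plate-row segment, actives on both sides; inconclusive = wells at one plate position flagged as instrument error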;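 also: Alexa488 bead fluorescence after subtracting the streptavidin-only scavenger bead signal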
Target sequence (Q99759 whole entry, looked up, the tested form may be a part): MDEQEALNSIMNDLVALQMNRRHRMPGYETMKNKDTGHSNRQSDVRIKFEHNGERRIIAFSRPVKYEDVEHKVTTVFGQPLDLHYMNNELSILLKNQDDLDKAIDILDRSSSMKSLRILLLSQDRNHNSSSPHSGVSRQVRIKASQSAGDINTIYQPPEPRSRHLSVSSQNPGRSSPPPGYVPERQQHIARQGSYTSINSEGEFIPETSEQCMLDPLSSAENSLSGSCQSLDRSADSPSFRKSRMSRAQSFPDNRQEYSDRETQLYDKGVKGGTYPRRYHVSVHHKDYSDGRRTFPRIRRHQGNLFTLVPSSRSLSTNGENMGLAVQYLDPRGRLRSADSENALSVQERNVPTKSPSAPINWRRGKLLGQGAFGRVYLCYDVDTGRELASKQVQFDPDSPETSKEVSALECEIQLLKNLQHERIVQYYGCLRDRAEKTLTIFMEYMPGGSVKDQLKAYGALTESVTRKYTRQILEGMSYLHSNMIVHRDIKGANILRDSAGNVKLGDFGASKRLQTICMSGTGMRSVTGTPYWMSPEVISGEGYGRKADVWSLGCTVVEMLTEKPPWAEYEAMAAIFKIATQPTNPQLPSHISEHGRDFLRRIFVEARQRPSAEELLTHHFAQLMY
Rce1 inh: blocks yeast Ras-converting enzyme | yeast membranes, quenched prenylated peptide cleavage fluorescence | actives 0.27% (n = 290,000) | Q03530 | calls only;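 active = fall in fluorescence gain of 50% or more versus controls, with final raw signal at or below 3038400; inconclusive = same 50% fall but final raw signal above 3038400; inactive = fall in fluorescence gain under 50%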
MEKK2 WT-MEK5: raises or lowers MEK5 binding to wildtype human MEKK2 PB1 domain | bead flow cytometry, Alexa488-MEK5 binding to MEKK2 WT; actives lie on both sides | binding response (% of control), % at 10 µM | actives 1.1% (n = 290,000) | AID 1531; in the data active = binding response below about 67% or above about 130%; inconclusive = no clear call, values can overlap the other calls; inactive = in between
UBC13 polyUb: human UBC13 polyubiquitination inhibition | AID 485273 | inhibition, % at 20 µM | actives 0.47% (n = 330,000) | P61088 | UBC13 polyubiquitin chain formation, TR-FRET; in the data active = inhibition above about 45%, passing the limit was not always enough; inconclusive = no clear call, values can overlap the other calls
MEKK2mut PB1 HTS: signal of MEK5 binding to mutant human MEKK2 PB1 domain; bead flow cytometry, Alexa488-MEK5 binding to MEKK2 mutant; percent response, % at 10 µM; actives 0.35% (n = 290,000); AID 1530; in the data active = percent response above about 24%, passing the limit was not always enough
MEKK2wt confirm: raises or lowers MEK5 binding to wildtype human MEKK2, retest | shares compounds with MEKK3 PB1 HTS | binding response (% of control), % at 10 µM | actives 2.4% (n = 5,900) | AID 1892 | bead flow cytometry, Alexa488-MEK5 binding to MEKK2 WT; actives lie on both sides; in the data active = binding response below about 16% or above about 210%; inactive = in between
MEKK2mut-MEK5: signal of MEK5 binding to mutant human MEKK2, retest. shares compounds with MEKK3 PB1 HTS. bead flow cytometry, Alexa488-MEK5 binding to MEKK2 mutant. AID 1893. actives 2% (n = 5,900). percent response, % at 10 µM; in the data active = percent response mostly above about 71%, no sharp cut-off; inactive = mostly below about 38%;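 also: higher means compound restores mutant binding toward wildtype level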
MEKK3 confirm: MEKK3-MEK5 PB1 inhibition, single concentration confirmation. bead flow cytometry, Alexa488-MEK5 binding to MEKK3; stronger effect = lower value. AID 1894. shares compounds with MEKK3 PB1 HTS. binding response (% of control), % at 10 µM. actives 1.8% (n = 5,900);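 active = binding response below 72% of control, or above a set upper limit, though filed actives all read lower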
Numbers stand for hits; 0 = inactive; ? = inconclusive; - = no result given; ! = not active in a repeat; [ ] = remark or other dose.

SMILES	MEKK3 PB1 HTS	Rce1 inh	MEKK2 WT-MEK5	UBC13 polyUb	MEKK2mut PB1 HTS	MEKK2wt confirm	MEKK2mut-MEK5	MEKK3 confirm
Cn1c(=O)[nH]c(=O)c2c1nc(SCC(=O)O)n2Cc1ccccc1	0	0	0	0	27	0	0	0
NNC(=O)[C@H]1C[C@@H]1c1ccccc1	152.0	0	0	0	0	0	0	0
CCN(CC)S(=O)(=O)c1ccc(N2CCOCC2)c(NC(=O)c2cc(=O)[nH]c3ccccc23)c1	69.0[inhibitor]	0	0	0	0	0	0	0
CCOC(=O)c1sc(NC(=O)CN2C(=O)NC3(CCCCCCC3)C2=O)c(C(=O)OCC)c1C	35[inhibitor]	0	25[inhibitor]	0	0	0	0	0
Cc1ccc(SCC(=O)NCCSCc2ccccc2)cc1	0	0	0	0	0	-	-	-
O=C(CSc1ncnc2c1cnn2-c1ccccc1)NCC1CCCO1 (configuration not stated)	-	0	-	0	-	-	-	-
Cc1noc(C)c1COc1ccc(C(=O)OCc2nnc(-c3ccc(Cl)cc3)o2)cc1	2.0[inhibitor]	0	2.0[inhibitor]	0	0	0	0	0
CNc1nc(Cl)c(SC)c(NC2CCCCC2)n1	148	0	0	0	0	0	0	0
CCn1cc(C(=O)NCc2ccc3c(c2)OCO3)c(=O)c2cc(F)c(N3CCN(C)CC3)cc21	0	0	138	0	0	0	0	0
CCOc1ccc(/C=C/C(=O)Nc2ccc(C(N)=O)cc2)cc1OC	0	0	0	0	0	-	-	-
C[C@@H]1C[C@H]2[C@@H]3CCC4=CC(=O)C=C[C@]4(C)[C@@]3(F)[C@@H](O)C[C@]2(C)[C@H]1C(=O)CO	122	0	0	0	0	0	0	0
COC(=O)NNC(=O)c1ccccc1OC	0	0	0	0	0	-	-	-
CN1C(=O)/C(=C/c2cccc(Cl)c2)Sc2ccc(C(=O)N3CCCC3)cc21	0	0	0	0	0	-	-	-
COC(=O)c1c(NC(=O)CSc2nc(-c3ccco3)cc(C(F)(F)F)n2)sc2c1CCCC2	0.0[inhibitor]	-	-8.0[inhibitor]	0	0	0	0	0
CCOc1c(C)cc(-c2ncccc2O)cc1C	130!	0	0	0	0	0	0	0
C[N+]1(CCC(=O)c2ccccc2)CCCCC1	2.0[inhibitor]	0	2.0[inhibitor]	0	0	0	0	0
CCNS(=O)(=O)c1ccc(NC(=O)Nc2cc(C)ccc2OC)cc1	0	0	0	0	0	-	-	-
COc1ccc(C2CC(c3cccs3)=NN2C(=O)CSc2nc3ccccc3s2)cc1 (configuration not stated)	130	0	0	0	0	0	0	0
O=C(Cc1ccccc1)Nc1ccnn1C1CCN(Cc2nccs2)CC1	0	0	0	0	0	-	-	-
CC(=O)Nc1ccc(S(=O)(=O)Nc2cccc(-c3csc(C)n3)c2)cc1	0	0	0	0	0	-	-	-
CCCN(CCC)CCCNC(=O)c1cc2c(-c3ccc(OC)c(OC)c3)nn(C)c2s1	0	0	0	0	0	-	-	-
Cc1nc2ccccc2c2oc(C(=O)N3CCN(C4CCCCC4)CC3)cc12	0	0	0	0	0	-	-	-
CC(=O)NS(=O)(=O)c1ccc(NC(=O)c2ccc3c(c2)C(=O)N(CCC(C)C)C3=O)cc1	0	0	0	0	0	-	-	-
CC1=[N+]([O-])C(C)(C)C(c2ccc(Br)cc2)=[N+]1[O-]	0	0	0	0	0	-	-	-
Fc1ccc(-c2nnc3ccc(N4CCCC4)nn23)cc1	0	0	0	0	0	-	-	-
SMILES	MEKK3 PB1 HTS	Rce1 inh	MEKK2 WT-MEK5	UBC13 polyUb	MEKK2mut PB1 HTS	MEKK2wt confirm	MEKK2mut-MEK5	MEKK3 confirm
COc1ccc(C(=O)NC(=S)Nc2cc3oc4ccccc4c3cc2OC)cc1	0	0	0	0	0	-	-	-
Cc1ccc(SCc2ccc(C(=O)NCc3ccncc3)cc2)cc1	82[inhibitor]	0	0	0	0	0	0	0
COc1ccc(/C=N/NC(=O)c2nc(-c3ccccc3)n(-c3ccccc3)n2)cc1OC	151	0	0	0	0	0	0	0
CCOC(=O)C1CCN(C(=O)c2c(-c3c(F)cccc3Cl)noc2C)CC1	127.0	0	0	0	0	0	0	0
COc1ccc(/C=C/C(=O)NCc2cccnc2)cc1	0	0	0	0	0	-	-	-
COc1ccc2ccccc2c1/C=N/NC(=S)Nc1cc(S(=O)(=O)N2CCOCC2)ccc1N1CCOCC1	133.0	0	0	0	0	0	0	0
CCOc1cccc2sc(N(CCCN(C)C)C(=O)c3ccc(C(=O)c4ccccc4)cc3)nc12	0	0	161	0	35	0	0	0
O=C(O)CC(c1ccc(Br)cc1)N1Cc2ccccc2C1=O (configuration not stated)	0	0	0	0	0	-	-	-
COc1ccc(C2CC(c3cccs3)=NN2C(=O)CSc2nc3ccccc3o2)cc1 (configuration not stated)	0	0	0	0	0	-	-	-
COCCN1CCC(CNCc2cn[nH]c2-c2ccc(C)c(C)c2)C1 (configuration not stated)	0	0	161.0	0	0	0	0	0
Cc1ccc2c(c1)c(C)c(C)n2CC(O)Cn1nc(C)cc1C (configuration not stated)	0	0	39[inhibitor]	0	0	0	0	0
Cc1ccc(C)c(-n2c(-c3ccc(Br)cc3)csc2=NC(=O)c2ccccc2F)c1	0	0	0	0	0	-	-	-
Cc1ccc(CN2C(=O)CCC2C(=O)NCC2CCCO2)cc1 (configuration not stated)	0	0	0	0	0	-	-	-
CCCCNC(=O)CN(Cc1ccco1)S(=O)(=O)c1ccc(C(C)=O)cc1	-	-	-	0	-	-	-	-
COc1ccc(N2CCN(C(=O)CN3C(=O)NC4(CCCCCC4)C3=O)CC2)cc1	-	-	-	0	-	-	-	-
COc1ccccc1NC(=S)NCc1ccc2c(c1)cc(C)n2C	0	0	0	0	0	-	-	-
C#CCOCCOCCOCCNc1nc(N2CCN(C(=O)[C@H](CCCCN)n3cc(C(N)CO)nn3)CC2)nc(N2CCN(C(=O)[C@H](CCC(=O)O)n3cc(C(N)CC(C)C)nn3)CC2)n1 (some centres not stated)	0	0	0	0	0	-	-	-
CC(C(=O)c1ccc(-c2ccccc2)cc1)[n+]1cccc(NC(=O)c2ccccc2)c1 (configuration not stated)	0	0	224	0	62	0	0	0
Nc1ccc2nc(SCC(=O)Nc3ccc(N4CCOCC4)c(Cl)c3)sc2c1	135.0	0	0	0	0	0	0	0
COc1ccc(CCNCc2cc3ccc(C)cc3[nH]c2=O)cc1OC	0	0	0	0	0	-	-	-
C=CCn1c(C)c(/C=C/c2cc[n+](C)cc2)c2ccccc21	0	0	0	0	62	0	0	0
